# Test results as given in PubChem BioAssay (NCATS).
# Results filed as inconclusive are left out. Where a call stands in place of a potency, no number is given. A number with no mark means an inactive call. Calls of active or inactive are those of the source. Calls come from the whole dose curve; as a rule, active = well fitted cell-killing curve with a large enough effect; inconclusive = small, poorly fitted or top-dose-only effect, or effect the other way; inactive = flat fitted curve, though single readings scatter.
# How the values were obtained:
# Assay in all cases: Primary qHTS to identify gynecologic anti-cancer compounds using libraries of approved drugs and bioactive compounds (AID 1345084); note: nearly all actives have a fitted effect of over 55% in size
# CAOV3 = conditions: Gynecologic cancer cell panel viability, ATPlite luminescence, 48 h; series mostly up to 57.5 µM
# Outline: (§1)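 Cells, 1,000 per well, plated 16 h, then exposed 48 h at 37 C to compounds. Viability by ATPlite luminescence after 15 min at room temperature.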
# Es-2 = conditions: Gynecologic cancer cell panel viability, ATPlite luminescence, 48 h; series mostly up to 57.5 µM
# Outline: as §1
# HeLa = conditions: Gynecologic cancer cell panel viability, ATPlite luminescence, 48 h; series mostly up to 57.5 µM
# Outline: as §1
# Hek293T = conditions: Gynecologic cancer cell panel viability, ATPlite luminescence, 48 h, control line for the selectivity index; series mostly up to 57.5 µM
# Outline: as §1
# JEG-3 = conditions: Gynecologic cancer cell panel viability, ATPlite luminescence, 48 h; series mostly up to 57.5 µM
# Outline: as §1
# PA-1 = conditions: Gynecologic cancer cell panel viability, ATPlite luminescence, 48 h; series mostly up to 57.5 µM
# Outline: as §1
# OV90 = conditions: Gynecologic cancer cell panel viability, ATPlite luminescence, 48 h; series mostly up to 57.5 µM
# Outline: as §1
# CASKI = conditions: Gynecologic cancer cell panel viability, ATPlite luminescence, 48 h; series mostly up to 57.5 µM
# Outline: as §1
# Potency is the fitted concentration of half-maximal effect.
structure (smiles),measurement,setting,value
Cc1cc(-c2nc(-c3ccc(OC(F)(F)F)cc3)no2)nn1Cc1ccnc(N2CCN(C3CC3)CC2)c1,Potency,CAOV3,inactive
same,Potency,Es-2,inactive
same,Potency,HeLa,inactive
same,Potency,Hek293T,inactive
same,Potency,JEG-3,inactive
same,Potency,PA-1,inactive
CC(C)NC(=O)COc1cccc(-c2nc(Nc3ccc4[nH]ncc4c3)c3ccccc3n2)c1,Potency,CAOV3,25.1 µM (active)
same,Potency,HeLa,17.8 µM (active)
same,Potency,JEG-3,inactive
same,Potency,OV90,inactive
C=C(NC(=O)C(=C)NC(=O)c1csc(C2=NC3c4csc(n4)C4NC(=O)c5csc(n5)C(C(C)(O)C(C)O)NC(=O)C5CSC(=N5)/C(=C/C)NC(=O)C(C(C)O)NC(=O)c5csc(n5)C3(CC2)NC(=O)C(C)NC(=O)C(=C)NC(=O)C(C)NC(=O)C(C(C)CC)NC2C=Cc3c(C(C)O)cc(nc3C2O)C(=O)OC4C)n1)C(N)=O (stereo not given),Potency,CAOV3,25.1 µM (active)
same,Potency,HeLa,inactive
same,Potency,Hek293T,17.8 µM (active)
same,Potency,OV90,inactive
same,Potency,PA-1,28.2 µM (active)
FC(F)(F)c1ccc(/C=C/c2nc(COc3ccc(CCCCn4ccnn4)cc3)co2)cc1,Potency,CAOV3,inactive
same,Potency,HeLa,inactive
same,Potency,Hek293T,inactive
COc1cc(Br)c(S(=O)(=O)Nc2ccc(Cl)c(O[C@@H]3CCN(C)C3)c2)cc1OC,Potency,CAOV3,inactive
same,Potency,Es-2,inactive
same,Potency,HeLa,inactive
same,Potency,JEG-3,inactive
CCCCNc1ncc2c(-c3ccc(S(=O)(=O)N4CCOCC4)cc3)nn(C3CCC(O)CC3)c2n1 (stereo not given),Potency,CAOV3,7.94 µM (active)
same,Potency,HeLa,10 µM (active)
same,Potency,JEG-3,inactive
Cn1cc(-c2ccc(S(=O)(=O)n3ccc(/C=C/C(=O)Nc4ccccc4N)c3)cc2)cn1,Potency,CAOV3,17.8 µM (active)
same,Potency,Es-2,8.91 µM (active)
same,Potency,HeLa,10 µM (active)
same,Potency,JEG-3,10 µM (active)
same,Potency,OV90,15.8 µM (active)
same,Potency,PA-1,7.08 µM (active)
CC(C)=C1C[C@@]2(C)C(=CC1=O)CC[C@@H](OC(=O)/C(C)=C/CO)[C@@H]2C,Potency,CAOV3,inactive
same,Potency,HeLa,inactive
same,Potency,Hek293T,inactive
same,Potency,JEG-3,inactive
same,Potency,OV90,inactive
COC1C(O)C(OC2CCC3(C)C(CCC45CCC6C7(COC(=O)C7)OC4(O)C6(C)CCC35)C2)OC(C)C1OC1OC(CO)C(OC2OC(CO)C(O)C(O)C2O)C(O)C1O (stereo not given),"activity change, negative = cytotoxicity",CAOV3,5.13% [at 11.6 µM]
same,"activity change, negative = cytotoxicity",CASKI,22.8% [at 11.6 µM]
same,"activity change, negative = cytotoxicity",HeLa,-19.8% [at 11.6 µM]
same,"activity change, negative = cytotoxicity",OV90,-0.158% [at 11.6 µM]
CNS(=O)(=O)c1ccccc1Nc1nc(Nc2ccc(N3CCN(C)CC3)cc2OC)ncc1Br,Potency,CAOV3,2.24 µM (active)
same,Potency,CASKI,7.94 µM (active)
same,Potency,Hek293T,14.1 µM (active)
same,Potency,PA-1,2 µM (active)
CS/C=C/C(=O)O[C@@H]1CCC2=CC(=O)C(=C(C)C)C[C@]2(C)[C@H]1C,Potency,CAOV3,inactive
same,Potency,Es-2,inactive
same,Potency,HeLa,inactive
same,Potency,Hek293T,inactive
same,Potency,JEG-3,inactive
same,Potency,OV90,inactive
same,Potency,PA-1,inactive
Cc1csc2c(N[C@@H](C)CN3CCN(S(=O)(=O)c4ccc(Cl)c(Cl)c4)CC3)ncnc12,Potency,CAOV3,inactive
same,Potency,HeLa,inactive
same,Potency,JEG-3,inactive
same,Potency,PA-1,inactive
C=C1CC[C@@H]2[C@](C)(CO)[C@H](O)CC[C@@]2(C)[C@@H]1C/C=C1/C(=O)OCC1O (stereo not given in full),Potency,CAOV3,inactive
same,Potency,HeLa,inactive
same,Potency,JEG-3,inactive
same,Potency,OV90,inactive
Cn1cc(-c2cnn3c(N)c(Br)c(C4CCCNC4)nc23)cn1 (stereo not given),Potency,CAOV3,inactive
same,Potency,CASKI,inactive
same,Potency,JEG-3,inactive
same,Potency,OV90,inactive
same,Potency,PA-1,14.1 µM (active)
COc1ccc(Cl)c(Nc2ncnc3cc(OCC4CCN(C)CC4)c(OC)cc23)c1,Potency,CAOV3,8.91 µM (active)
same,Potency,Es-2,inactive
same,Potency,HeLa,inactive
same,Potency,Hek293T,inactive
same,Potency,JEG-3,inactive
CC(C)S(=O)(=O)NC[C@H](C)c1ccc(-c2ccc(CCNS(C)(=O)=O)cc2)cc1,Potency,CAOV3,inactive
same,Potency,Es-2,inactive
same,Potency,HeLa,inactive
same,Potency,Hek293T,8.91 µM (active)
same,Potency,JEG-3,inactive
same,Potency,PA-1,inactive
C=C1C(=O)O[C@H]2/C=C(/C)[C@@H](OC(C)=O)C/C=C(\C)C[C@@H](OC(=O)/C(=C/C)COC(=O)/C(=C/C)CO)[C@@H]12,Potency,CAOV3,8.91 µM (active)
same,Potency,HeLa,inactive
same,Potency,OV90,inactive
C/C=C/C=C/C=C/C(=O)O[C@@H]1C=C2COC(=O)[C@]2(O)[C@@]2(C)CCCC(C)(C)[C@H]12,Potency,CAOV3,inactive
same,Potency,Es-2,inactive
same,Potency,HeLa,inactive
same,Potency,Hek293T,inactive
same,Potency,JEG-3,inactive
same,Potency,OV90,inactive
same,Potency,PA-1,inactive
COc1cc(C[C@H]2C(=O)OC[C@@H]2Cc2ccc(OC)c(OC)c2)ccc1O,Potency,CAOV3,inactive
same,Potency,HeLa,inactive
same,Potency,JEG-3,inactive
same,Potency,OV90,inactive
same,Potency,PA-1,inactive
C=C1C(=O)O[C@@H]2C3C(=C(C)[C@@H](O)[C@@H](OC(=O)/C(=C/C)COC(C)=O)[C@@H]12)C(=O)[C@H]1O[C@@]31C (stereo not given in full),Potency,CAOV3,8.91 µM (active)
same,Potency,Es-2,8.91 µM (active)
same,Potency,HeLa,inactive
same,Potency,Hek293T,7.94 µM (active)
same,Potency,OV90,inactive
same,Potency,PA-1,8.91 µM (active)
NCCOc1cc(C(=O)Nc2cc(OCCN)c3ccccc3n2)nc(C(=O)Nc2cc(OCCN)c3ccccc3n2)c1,Potency,CAOV3,inactive
same,Potency,Es-2,inactive
same,Potency,Hek293T,inactive
same,Potency,JEG-3,inactive
same,Potency,OV90,inactive
same,Potency,PA-1,7.94 µM (active)
Cc1nc(-c2cn3c(n2)-c2ccc(-c4cnn(C(C)(C)C(N)=O)c4)cc2OCC3)n(C(C)C)n1,Potency,CAOV3,35.5 µM (active)
same,Potency,Es-2,inactive
same,Potency,HeLa,inactive
same,Potency,Hek293T,15.8 µM (active)
COc1cc2c(NC3CCN(C(C)C)CC3)nc(N3CCC(F)(F)CC3)nc2cc1OCCCN1CCCC1,Potency,CAOV3,8.91 µM (active)
same,Potency,CASKI,31.6 µM (active)
same,Potency,JEG-3,22.4 µM (active)
same,Potency,OV90,11.2 µM (active)
same,Potency,PA-1,22.4 µM (active)
C=C1C(=O)O[C@H]2C3=C(C)CCC[C@]3(C)C(=O)C[C@@H]12,Potency,CAOV3,31.6 µM (active)
same,Potency,Es-2,31.6 µM (active)
same,Potency,HeLa,inactive
same,Potency,JEG-3,inactive
CC(C)C[C@@H]1NC(=O)[C@@H]2C[C@@]34C[C@@H]5[C@@]6(C)CCCC(C)(C)C6CC[C@@]5(C)N(c5ccccc53)[C@H]4N2C1=O (stereo not given in full),Potency,CAOV3,inactive
same,Potency,HeLa,inactive
COc1ccc(Oc2c(Cl)cnn(-c3cc(C)cc(C)c3)c2=O)cc1,Potency,CAOV3,28.2 µM (active)
same,Potency,Es-2,inactive
same,Potency,HeLa,inactive
same,Potency,Hek293T,inactive
CC1=CC2/C=C(\C)CCC(O)C(=O)C(O)CC(=O)C23C(=O)NC(CC(C)C)C3C1C (stereo not given),Potency,CASKI,inactive
same,Potency,Es-2,inactive
same,Potency,HeLa,inactive
same,Potency,Hek293T,inactive
same,Potency,JEG-3,inactive
same,Potency,OV90,inactive
same,Potency,PA-1,inactive
C=CC(C)(O)CC/C=C(/C)COC(=O)C(C)C1CCC(C)(C=C)O1 (stereo not given),Potency,CASKI,inactive
same,Potency,Es-2,inactive
same,Potency,HeLa,inactive
same,Potency,Hek293T,inactive
same,Potency,OV90,inactive
same,Potency,PA-1,inactive
C=C1C(=O)O[C@@H]2/C=C(\CO)CC/C=C(/C=O)C[C@@H](O)[C@@H]12,Potency,CASKI,inactive
same,Potency,Es-2,31.6 µM (active)
same,Potency,HeLa,inactive
same,Potency,Hek293T,28.2 µM (active)
same,Potency,JEG-3,inactive
C[C@@H]1O[C@@H](O[C@H]2[C@H](OC(=O)[C@]34CCC(C)(C)C[C@H]3C3=CCC5[C@@]6(C)C[C@H](O)[C@H](O[C@@H]7O[C@H](CO)[C@@H](O)[C@H](O)[C@H]7O)[C@](CO)(C(=O)O)C6CC[C@@]5(C)[C@]3(C)C[C@H]4O)OC[C@H](O)[C@@H]2O)[C@H](O)[C@H](O)[C@H]1O[C@@H]1OC[C@@H](O)[C@H](O[C@@H]2OC[C@](O)(CO)[C@H]2O)[C@H]1O (stereo not given in full),"activity change, negative = cytotoxicity",CASKI,-28.8% [at 6.55 µM]
same,Potency,Es-2,2.82 µM (active)
same,"activity change, negative = cytotoxicity",OV90,-28.6% [at 6.55 µM]
Nc1nc(Nc2ccc3c(c2)CCC(N2CCCC2)CC3)nn1-c1cc2c(nn1)-c1ccccc1CCC2 (stereo not given),Potency,CAOV3,7.94 µM (active)
same,Potency,JEG-3,inactive
same,Potency,OV90,inactive
C=CC(=O)Nc1ccc(CN2C(=O)N(c3cc(OC)cc(OC)c3)Cc3cnc(Nc4ccc(N5CCN(C)CC5)cc4)nc32)cc1,Potency,CASKI,14.1 µM (active)
same,Potency,Es-2,inactive
same,Potency,Hek293T,inactive
same,Potency,OV90,inactive
same,Potency,PA-1,inactive
Cc1nnc(C[C@@H]2C=C(c3ccc(Cl)cc3)c3ccccc3-n3c(C)nnc32)o1,Potency,CASKI,inactive
same,Potency,Es-2,12.6 µM (active)
same,Potency,OV90,20 µM (active)
C[C@H]1[C@H](/C=C/c2ccc(-c3ccccc3C#N)cn2)[C@@H]2[C@@H](C)OC(=O)[C@@H]2C[C@@H]1C,Potency,CAOV3,inactive
same,Potency,OV90,inactive
COc1cccc(-c2cn(-c3ccc(CCN4CCC(O)CC4)cc3)c3ncnc(N)c23)c1,Potency,CAOV3,14.1 µM (active)
same,Potency,OV90,28.2 µM (active)
same,Potency,PA-1,12.6 µM (active)
c1cc(NC2CCNCC2)nc(-c2cnc3ccccn23)c1,Potency,CASKI,10 µM (active)
same,Potency,Es-2,17.8 µM (active)
same,Potency,HeLa,8.91 µM (active)
same,Potency,JEG-3,inactive
same,Potency,OV90,11.2 µM (active)
same,Potency,PA-1,20 µM (active)
C=C1C(=O)OC2/C=C(\COC(C)=O)CC/C=C(\C=O)CC(OC(=O)CC(C)C)C12 (stereo not given),Potency,CASKI,inactive
same,Potency,HeLa,inactive
same,Potency,Hek293T,8.91 µM (active)
COc1cc(CCO)ccc1O[C@@H]1O[C@H](CO)[C@@H](O)[C@H](O)[C@H]1O,Potency,CAOV3,inactive
same,Potency,OV90,inactive
CC1CCCC(O)CC(=O)c2c(O)cc(O)cc2CC(=O)O1 (stereo not given),Potency,CAOV3,inactive
same,Potency,JEG-3,inactive
same,Potency,OV90,inactive
N#Cc1ccc(Nc2nc(-c3ccc(O)cc3O)cs2)cc1C(F)(F)F,Potency,CASKI,20 µM (active)
same,Potency,Es-2,14.1 µM (active)
same,Potency,HeLa,7.94 µM (active)
same,Potency,PA-1,8.91 µM (active)
C=CC(=O)Nc1cccc(Nc2nc(Nc3ccc(NC4CN(CCF)C4)cc3OC)ncc2C(F)(F)F)c1,Potency,CASKI,17.8 µM (active)
same,Potency,Es-2,inactive
same,Potency,JEG-3,inactive
CC(C)=CCC/C(C)=C/COCC1OC(n2ccc(=O)[nH]c2=O)C(O)C1O (stereo not given),Potency,CASKI,inactive
same,Potency,Es-2,inactive
same,Potency,HeLa,inactive
same,Potency,Hek293T,inactive
same,Potency,JEG-3,inactive
same,Potency,PA-1,inactive
